Active and inactive are the calls of the source. The call rests on the fitted dose curve; in most records, active means well fitted curve in the direction sought with a large enough effect; inactive means no such curve, though single readings can be large or run the other way.
test: qHTS for small molecule inhibitors of Yes1 kinase: Counter Assay (AID 686950); details: series mostly up to 76.9 µM; activity change, negative = inhibition: at the top concentration;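 further: no kinase present so only ADP-Glo detection of a fixed ADP amount is tested; luminescence from ADP-Glo reporting ADP in a fixed ATP and ADP mixture; 0% = DMSO wells with ATP plus ADP and -100% = ATP-only wells without ADP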
How it was run: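 Enzyme-free detection counter-screen: compounds preincubated 20 min in buffer, then 0.08 mM ATP plus 0.02 mM ADP added for 60 min at room temperature; ADP-Glo luminescence. Buffer 50 mM Tris pH 7.5, 10 mM MgCl2, 150 mM NaCl; normalized to ATP+ADP and ATP-only controls.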

Structure (SMILES)	activity change, negative = inhibition	outcome
Nc1nc2[nH]cc(CCc3ccc(C(=O)N[C@@H](CCC(=O)O)C(=O)O)cc3)c2c(=O)[nH]1	-2.16% (inactive)	–
COc1ccc(C2=N[C@H](c3ccc(Cl)cc3)[C@H](c3ccc(Cl)cc3)N2C(=O)N2CCNC(=O)C2)c(OC(C)C)c1	4.49% (inactive)	–
COCC(=O)NCC=Cc1ccc2ncnc(Nc3ccc(Oc4ccc(C)nc4)c(C)c3)c2c1	4.49% (inactive)	–
CN(C)c1ccc(C2Nc3ccc4ccccc4c3C3=C2C(=O)CC(C)(C)C3)cc1Br (configuration not stated)	-5.06% (inactive)	–
CCN(c1ccccc1)c1cc(NC)[n+](C)c(C)n1	0.75% (inactive)	–
OCCn1cc(-c2cnc3nnn(Cc4ccc5ncccc5c4)c3n2)cn1	1.99% (inactive)	–
CCn1c(-c2nonc2N)nc2cnc(Oc3cccc(NC(=O)c4ccc(OCCN5CCOCC5)cc4)c3)cc21	–	inactive
C[C@@H]1C[C@H]2[C@@H]3CCC4=CC(=O)C=C[C@]4(C)C3(F)[C@@H](O)C[C@]2(C)[C@@]1(O)C(=O)CO (some centres not stated)	-3.38% (inactive)	–
CS(=O)(=O)Oc1ccc2c(NC(N)=O)c(C(=O)c3ccc(Cl)cc3Cl)oc2c1	-1.96% (inactive)	–
O=C(Nc1cccnc1)N1CCC(Cc2cccc(Oc3ccc(C(F)(F)F)cn3)c2)CC1	3.25% (inactive)	–
COc1ccc(-c2c(-c3ccc(O)cc3O)n[nH]c2C)cc1	-0.396% (inactive)	–
Cc1c(CN2CCN(C(=O)C(C)C)CC2)sc2c(N3CCOCC3)nc(-c3cnc(N)nc3)nc12	5.73% (inactive)	–
O=C(Nc1ccc(F)c(C(F)(F)F)c1)Nc1nnc(-c2ccncc2)s1	2.96% (inactive)	–
O=C(C=Cc1ccc(/C=C/C(=O)Nc2ccc(C3=NCCN3)cc2)cc1)Nc1ccc(C2=NCCN2)cc1	0.448% (inactive)	–
C[C@H](NC(=O)Cc1cc(F)cc(F)c1)C(=O)N[C@@H]1C(=O)N(C)c2ccccc2-c2ccccc21	4.73% (inactive)	–
COc1ccc(-c2ccc3c(N4CCOC[C@H]4C)nc(N4CCOC[C@H]4C)nc3n2)cc1CO	5.73% (inactive)	–
C[C@]12CC[C@H](O)CC1=CC[C@@H]1[C@H]2CC[C@]2(C)C(c3cccnc3)=CC[C@H]12	1.56% (inactive)	–
C#Cc1cccc(Nc2ncnc3cc(OCCOC)c(OCCOC)cc23)c1	2.84% (inactive)	–
CN[C@@H](C)C(=O)N[C@H]1CCCC[C@H]2CC[C@@H](C(=O)N[C@@H](c3ccccc3)c3cn(CCCCc4ccc(CCCCn5cc([C@@H](NC(=O)[C@@H]6CC[C@@H]7CCCC[C@H](NC(=O)[C@H](C)NC)C(=O)N76)c6ccccc6)nn5)cc4)nn3)N2C1=O	-3.6% (inactive)	–

Structure (SMILES)	activity change, negative = inhibition	outcome
CCCn1c(=O)c2[nH]c(C34CC5CC3C[C@@H](C5)C4)nc2n(CCC)c1=O	-5.56% (inactive)	–
O=C(O)c1ccc(-c2c[nH]c3ccc(-c4ccccc4)cc23)cc1C1CCCC1	-5.1% (inactive)	–
Cn1cc(-c2ccc3nnc(C(F)(F)c4ccc5ncccc5c4)n3n2)cn1	0.572% (inactive)	–
Cc1cc([C@@H](C)Nc2ccccc2C(=O)O)c2nc(N3CCOCC3)cc(=O)n2c1	5.91% (inactive)	–
CCC(C)(C)C(=O)O[C@H]1C[C@@H](C)C=C2C=C[C@H](C)[C@H](CC[C@@H]3C[C@@H](O)CC(=O)O3)[C@H]21	3.33% [at 47.8 µM] (inactive)	–
COc1cc(F)c(F)c(Nc2ccc(I)cc2F)c1NS(=O)(=O)C1(C[C@H](O)CO)CC1	1.61% (inactive)	–
O=C1[C@H](Cc2ccc(O)cc2)N2C(=O)CCN(C(=O)NCc3ccccc3)[C@H]2CN1Cc1cccc2ccccc12	4.03% (inactive)	–
CCCc1nn(C)c2c(=O)[nH]c(-c3cc(S(=O)(=O)N4CCN(C)CC4)ccc3OCC)nc12	-0.279% (inactive)	–
Cn1cnc2c(F)c(Nc3ccc(Br)cc3Cl)c(C(=O)NOCCO)cc21	3.25% (inactive)	–
Cc1ccc2c(c1)C(=O)[C@@]1(O)CCN(c3ccccc3)C1=N2	-9.74% (inactive)	–
Cc1ccccc1C(C(=O)NC1CCCC1)N(C(=O)Cn1cnc2ccccc21)c1cccc(F)c1 (configuration not stated)	-0.61% (inactive)	–
O=C(NOC[C@H](O)CO)c1ccc(F)c(F)c1Nc1ccc(I)cc1F	2.63% (inactive)	–
COc1ccc(-c2oc3cc(OC)ccc3c2C(=O)c2ccc(C#N)cc2)cc1	1.13% (inactive)	–
CCOc1cc(N2CCC(O)CC2)ccc1Nc1ncc2c(n1)N(C)c1ccccc1C(=O)N2C	4.96% (inactive)	–
OCCC#Cc1nc(-c2ccc(F)cc2)c(-c2ccncc2)n1CCCc1ccccc1	-1.94% (inactive)	–
CCOc1cc(C=C2C(=O)N(c3ccccc3)N=C2C)cc(Cl)c1OCC(=O)OC	4.6% (inactive)	–
CC[C@@H](C)[C@H](NC(=O)[C@H](CC1CCCCC1)NC(=O)c1ccno1)C(=O)N1CCC2(CCc3ccccc32)CC1	2.54% (inactive)	–
CC(c1cc2ccccc2s1)N(O)C(N)=O (configuration not stated)	-0.58% [at 154 µM] (inactive)	–

From PubChem BioAssay (NCATS)
